The source of these data is PubChem BioAssay (NCATS).

The source made the active and inactive calls. A call without a number means that no potency is given here. The call rests on the fitted dose curve; in most records, active means well fitted activation curve with a large enough effect; inconclusive means small, poorly fitted or top-dose-only effect; inactive means no such curve, though single readings can be large or run the other way.

The target in the experiment is Cytochrome P450 3A4 (Homo sapiens) (UniProt P08684). Nature of the experiment: qHTS Assay for Activators of Cytochrome P450 3A4 (AID 885). Further: nearly all actives have a fitted effect of over 65% in size. The settings on record: recombinant CYP3A4, Luciferin-PPXE luminescence, 60 min; series mostly up to 57.1 µM. In a few lines: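 CYP3A4 activity: Luciferin-PPXE O-dealkylation, 25uM substrate, 200mM KPO4, RT throughout. Read-out is luciferase luminescence; higher values reflect activation.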
Chain of Cytochrome P450 3A4 (Homo sapiens) (P08684 whole entry, looked up): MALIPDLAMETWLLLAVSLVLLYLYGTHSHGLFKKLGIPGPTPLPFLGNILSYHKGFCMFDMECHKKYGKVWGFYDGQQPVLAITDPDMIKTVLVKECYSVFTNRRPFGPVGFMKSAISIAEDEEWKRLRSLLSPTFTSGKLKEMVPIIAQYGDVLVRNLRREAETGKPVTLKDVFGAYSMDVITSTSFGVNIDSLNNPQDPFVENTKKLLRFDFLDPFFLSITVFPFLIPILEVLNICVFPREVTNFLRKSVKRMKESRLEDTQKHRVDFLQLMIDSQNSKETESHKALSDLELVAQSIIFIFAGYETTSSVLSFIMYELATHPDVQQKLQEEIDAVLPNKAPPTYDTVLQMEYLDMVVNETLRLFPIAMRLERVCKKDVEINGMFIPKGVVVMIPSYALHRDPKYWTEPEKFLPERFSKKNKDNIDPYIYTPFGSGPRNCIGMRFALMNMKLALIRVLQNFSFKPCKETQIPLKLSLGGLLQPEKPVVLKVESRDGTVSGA
(In general: In qHTS, concentration-response curves come from the screen itself.)
Take `COc1ccc(O[C@H]2C=C[C@@H](c3ccccc3)O[C@@H]2CO/N=C\[C@@H](C)[C@H](OCc2ccccc2)C(C)C)cc1`: the activity change, positive = activation was -73.9% [at 11.4 µM] (inactive).

With `CCN1C(=O)[C@H]2[C@H]3[C@H](O)[C@H](O)C/C(=N/O[C@@H](C)c4cc(-c5c(C)cc(C)cc5C)no4)[C@@H]3CC[C@@H]2C1=O`, the activity change, positive = activation is -72.9% [at 11.4 µM] (inactive).

For `Clc1ccc(C2[C@H]3CN(Cc4cccnc4)[C@H](c4ccccc4)C34CC2(c2cccnc2)C4)cn1` (stereo partly specified), the Potency entry was “inactive”.

For the compound `FC(F)(F)c1ccc(C2[C@H]3CN(Cc4cccnc4)[C@H](c4ccccc4)C34CC2(c2ccccc2)C4)cc1` (stereo partly specified), the Potency entry is “inactive”.

In the case of `CCCNC(=O)OC[C@@H]1O[C@H](CCO/N=C(\C)CCN2CCc3nc(CC)c(CC)cc3C2)C=C[C@@H]1Oc1ccc(OC)cc1`, the activity change, positive = activation was -86.1% [at 11.4 µM] (inactive).

As to `CCC1=C2CC[C@H]3C(=O)N(CC(=O)OC)C(=O)[C@H]3[C@H]2[C@@]2(C)C(=O)N(Cc3ccccc3)C(=O)N2C1=O`, the Potency entry was “inactive”.

`C=CC[C@@H]1C=C[C@H](O/N=C(\C)CCN2CCCc3nc(C)c(C)cc32)[C@H](CO)O1`: the activity change, positive = activation was -70.1% [at 11.4 µM] (inactive).

Regarding `C=CC[C@@H]1C=C[C@H](O/N=C\[C@@H](C)[C@H](OCc2ccccc2)C(C)C)[C@H](CO)O1`, the activity change, positive = activation is -73.8% [at 11.4 µM] (inactive).

On to `COC(=O)[C@@H]1C[C@@H]2CC[C@@H](O)C[C@@H]2N1CC1CCCCC1`, for which the Potency result is “inactive”.

With `c1ccc(C2[C@H]3CN(Cc4cccnc4)[C@H](c4ccccc4)C34CC2(c2cccnc2)C4)cc1` (stereo partly specified), the Potency entry was “inactive”.

As for `COc1c(O)c(O)cc2c1oc1c3ccccc3oc(=O)c21`, the Potency entry is “inactive”.
